Rows were chosen to be rich in hits. Some 12% of all compounds tested hit in one or more screens of this group.
G9a inh – inhibitors of human histone lysine methyltransferase G9a | Potency, µM (top dose mostly 102 µM), for the others: at the top dose activity, negative = inhibition, most hits filed as inhibitors | 350,000 compounds, 8.8% hits | G9a H3K9 monomethylation, AlphaScreen, 2 h | AID 504332 | Q96KQ7; further: on the % scale 0 is the no-effect control and ±100 the full control effect; nearly all actives have a fitted effect of over 75% in size
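Signal arises when biotinylated H3K9 peptide, once monomethylated, bridges streptavidin donor and antibody-captured acceptor beads. Enzyme at 20 nM was preincubated 15 min with test compounds; peptide 500 nM and SAM 20 uM then reacted for 2 h.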
HP1b binding inh – HP1-beta chromodomain-methylated histone interaction inhibition; Potency, µM (titrated, usually from 114 µM), for the others: at the highest dose activity change, negative = inhibition, most hits filed as inhibitors; 390,000 compounds, 0.56% hits; AlphaScreen HP1-beta / biotin-H3K9me3 peptide binding; P83916; further: nearly all actives have a fitted effect of over 70% in size
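Compound inhibition of the preformed complex between 50 nM HP1-beta and 50 nM biotinylated H3K9me3 peptide was read by AlphaScreen. Buffer was PBS pH 7.4 with 0.01% Tween-20. Incubations ran 30 min at room temperature, with 10 ug/mL donor/acceptor beads.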
JMJD2A Tudor – inhibitors of human JMJD2A Tudor domain. O75164. 390,000 compounds, 4.4% hits. AlphaScreen JMJD2A-Tudor / H3K4me3 peptide binding. Potency, µM (top dose mostly 114 µM), for the others: at the top dose activity change, negative = inhibition, most hits filed as inhibitors. AID 504339; further: on the % scale 0 is the no-effect control and ±100 the full control effect; nearly all actives have a fitted effect of over 50% in size
Target sequence (O75164 whole entry, looked up, the tested form may be a part): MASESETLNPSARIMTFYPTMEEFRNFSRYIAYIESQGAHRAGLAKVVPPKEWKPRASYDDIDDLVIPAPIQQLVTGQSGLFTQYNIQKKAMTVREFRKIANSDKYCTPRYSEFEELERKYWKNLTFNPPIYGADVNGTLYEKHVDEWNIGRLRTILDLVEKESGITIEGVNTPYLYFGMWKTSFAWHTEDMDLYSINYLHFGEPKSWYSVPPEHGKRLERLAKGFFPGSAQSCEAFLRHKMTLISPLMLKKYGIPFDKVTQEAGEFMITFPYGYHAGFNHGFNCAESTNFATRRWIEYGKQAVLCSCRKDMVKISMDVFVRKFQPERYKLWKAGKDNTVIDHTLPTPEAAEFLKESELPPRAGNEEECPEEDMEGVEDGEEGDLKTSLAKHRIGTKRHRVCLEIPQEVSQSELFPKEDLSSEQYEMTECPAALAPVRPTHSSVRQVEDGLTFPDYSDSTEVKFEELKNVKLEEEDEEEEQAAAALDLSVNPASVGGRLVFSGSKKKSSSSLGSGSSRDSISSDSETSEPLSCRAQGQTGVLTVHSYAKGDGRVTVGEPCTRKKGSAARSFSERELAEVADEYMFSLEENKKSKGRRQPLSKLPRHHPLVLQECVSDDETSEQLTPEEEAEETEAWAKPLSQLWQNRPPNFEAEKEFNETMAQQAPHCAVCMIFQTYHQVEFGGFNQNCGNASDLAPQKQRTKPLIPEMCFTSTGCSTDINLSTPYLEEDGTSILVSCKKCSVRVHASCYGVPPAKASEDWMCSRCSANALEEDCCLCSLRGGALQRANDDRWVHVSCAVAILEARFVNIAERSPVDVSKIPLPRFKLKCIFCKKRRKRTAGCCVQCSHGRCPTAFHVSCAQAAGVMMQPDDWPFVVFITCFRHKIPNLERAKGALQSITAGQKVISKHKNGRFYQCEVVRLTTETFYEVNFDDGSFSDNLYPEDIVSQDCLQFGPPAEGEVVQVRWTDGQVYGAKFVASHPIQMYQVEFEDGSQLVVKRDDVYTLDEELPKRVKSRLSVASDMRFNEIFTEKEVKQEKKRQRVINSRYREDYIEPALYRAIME
Sfp PPTase inh – Sfp phosphopantetheinyl transferase inhibition; Q9F4F7; Biochemical Sfp PPTase activity, qHTS; Potency, µM, for the others: largest response in the series, negative = inhibition, actives largely listed as inhibitors; 310,000 compounds, 3.5% hits;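 further: the enzyme is Sfp with the accession as filed and its product quenches rhodamine fluorescence; 0% = enzyme reaction without inhibitor and -100% = no enzyme wells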
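With Hepes-Na pH 7.6 buffer containing 10 mM MgCl2, Sfp (15 nM) modified BHQ-2-YbbR (12.5 uM) using rhodamine-CoA (5 uM). Two reads 30 minutes apart at 525/598 nm yielded each well's rate.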
BAZ2B block – inhibitors of human BAZ2B bromodomain | Q9UIF8 | AlphaScreen BAZ2B-H3K14Ac peptide displacement | Potency, µM (top dose mostly 114 µM), for the others: top-dose activity change, negative = inhibition, usual class: inhibitors | 360,000 compounds, 4.4% hits | AID 504333; further: on the % scale 0 is the no-effect control and ±100 the full control effect; nearly all actives have a fitted effect of over 60% in size
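BAZ2B 50 nM plus b-H3(5-23)K14Ac 50 nM, PBS pH 7.4/0.01% Tween-20, 30 min RT; compound added (max 110 uM), 30 min RT; streptavidin donor/Ni-chelate acceptor beads 10 ug/mL final, 20 min dark; AlphaScreen read.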
Numbers without * were called inactive; ? = inconclusive; nt = no result given; [ ] = another dose, or the depositor's remark. The call rests on the fitted dose curve; in most records, active means well fitted curve in the direction sought with a large enough effect; inconclusive means small, poorly fitted or top-dose-only effect, or another doubt; inactive means no such curve, though single readings can be large; an effect the other way counts as inactive or inconclusive. Potency means the concentration at half of the fitted maximal effect.

SMILES	G9a inh	HP1b binding inh	JMJD2A Tudor	Sfp PPTase inh	BAZ2B block
S=C(c1ccc(Br)cc1)N1CCN(Cc2ccccc2)CC1	nt	-35%	?	11µM*	?
CC(=O)c1c(C)[nH]c(C(=O)CSc2nnc(-c3cccs3)n2Cc2ccccc2)c1C	-11%[12.7 µM]	-22%	?	2%	-35%
COc1cc(CNc2ccc(N3CCN(C(C)=O)CC3)cc2)ccc1OCc1ccc(F)cc1	4µM*	?	?	-24%	22µM*
CCCN1CCC(=O)N(C(CSc2ccc(Br)cc2)Cc2ccccc2)CC1 (configuration not stated)	nt	18%	?	-14%	nt
O=C(/C=C/c1ccc(O)c(O)c1)c1ccc(O)cc1O	nt	nt	nt	-23%	nt
CC(C)(C)C#CCn1c(/C=[N+](\[O-])C2CCCCC2)nc2ccccc21	nt	24%	?	7%	50µM*
CCCCCC1=C2CNC(C)(C(=O)OC)C=C2C(C)C1=O (configuration not stated)	nt	nt	nt	1%	nt
Cc1c(C=O)c2cc(OCc3ccccc3)ccc2n1C	10%	34%	-16%	2%	1%
CCCOc1ccc(/C=C/C(=O)Nc2ccc([N+](=O)[O-])cc2)cc1	-2%	8%	-25%	13%	5%
CCCC(=O)NNC(=O)CCC(=O)Nc1ccccc1Cl	-4%	28%	-9%	12%	-10%
O=C(NCCCN1CCCCCC1)[C@@H](c1ccccc1)C1CCCCC1	nt	nt	nt	5%	nt
Cc1ccc(N=Nc2ccc(O)cc2)c(Br)c1	nt	?	35µM*	-7%	45µM*
O=C(NCc1ccco1)C1CCN(C(=O)c2ccc([N+](=O)[O-])cc2)CC1	-37%	0%	-13%	7%	-26%
O=c1cc(-c2ccc([N+](=O)[O-])cc2)nc2cc(-c3ccc(F)cc3)[nH]n12	-8%[59 µM]	-5%	-29%	45µM*	3%
Cc1ccc(-n2c(=O)c3ccc(C(=O)NCc4ccco4)cc3n(CC(=O)Nc3ccccc3C(F)(F)F)c2=O)cc1	4%[59 µM]	15%	-17%	nt	1%
CCc1ccc(C(=O)CSc2nc(-c3ccccc3)nc3c2CCCC3)cc1	19%[59 µM]	91%	20%	nt	7%
CCN1C(=O)/C(=C2\C=Cc3cc(C)ccc3N2CC)OC1=S	?	?	?	1%	?
COc1ccccc1Cc1nc2ccccc2nc1SCC(=O)N1CCN(c2ccccc2)CC1	-20%[59 µM]	0%[57 µM]	-23%	nt	?
COC(=O)c1ccc(C2c3c(oc4ccccc4c3=O)C(=O)N2CCCN2CCOCC2)cc1 (configuration not stated)	35µM*	46%	-12%	25µM*	-3%
CN(C)C(=O)c1cnc(-c2ccccc2)nc1-c1ccccc1	-44%[12.7 µM]	12%	-6%	2%	3%
O=C(/C=C/Nc1ccc(F)cc1F)c1cccs1	14µM*	21%	-19%	?	-1%
Cc1ccc(N2C(=O)C(CC(=O)Nc3ccccc3)N(CCC3=CCCCC3)C2=O)cc1 (configuration not stated)	-13%[59 µM]	16%	-25%	nt	?
CC(=N\NC(=O)c1ccc([N+](=O)[O-])cc1)/C(=N/O)C(=O)Nc1ccccc1	nt	33%	-11%	0%	50µM*
FC(F)(F)c1nc2ccccc2n1CCNc1nc(CN2CCCCC2)cs1	45µM*	27%	-23%	4%	-35%
CC1CCCCC1NC(=O)c1ccc(S(=O)(=O)NNC(=O)c2ccncc2)cc1 (configuration not stated)	nt	27%	3.5µM*	?	89µM*
SMILES	G9a inh	HP1b binding inh	JMJD2A Tudor	Sfp PPTase inh	BAZ2B block
Cc1ccc(NC(=O)c2cc(-n3cnnc3)ccc2Cl)cc1	-3%[59 µM]	20%	-16%	2%	8%
NC(=O)/C(=C/c1ccco1)C(N)=S	18µM*	-7%	?	18µM*	-17%
Cc1ccc(NC(=O)C2CCN(S(=O)(=O)c3ccc4c(c3)OCCO4)CC2)c(O)c1	1%[0.501 µM]	8%	-11%	nt	2%
CC(C)(C)c1ccc(C(=O)CCC(=O)OCC(=O)NCCc2ccc(S(N)(=O)=O)cc2)cc1	16%[12.7 µM]	18%	-29%	nt	-3%
Cc1cccc(NC(=S)NNC(=S)NC2CCCCC2)c1C	1.3µM*	-14%	-26%	?	-9%
Cc1cccc(-n2c(C)n[nH]c2=S)c1	?	15%	10µM*	-11%	?
Oc1ccc(N=Nc2ccc3c(c2)OCCO3)c2cccnc12	-47%	?	20µM*	-13%	?
O=C(NCCc1ccccc1)C1CCC(=O)N1C1CCCC1 (configuration not stated)	-10%	21%	-3%	7%	8%
COC(=O)c1ccc(-n2c(C)cc(/C=N/n3cnnc3)c2C)cc1	56µM*	18%	16%[11.4 µM]	-1%	?
CC(C)C1C(C#N)=C(N)SC(N)=C1C#N	14µM*	41%	18%	?	-38%
CN(C)C(=O)c1cnc(Sc2ncc(C(F)(F)F)cc2Cl)n1C	56µM*	54%	6%	-2%	16%
CSCC[C@@H](C(=O)NCc1cccs1)N1Cc2ccccc2C1=O	50µM*	8%	-23%	16%	-9%
CC(=O)N1CCN(c2ccccc2NC(=O)c2ccc(-c3cccc([N+](=O)[O-])c3)o2)CC1	?	25%	-20%	-6%	-29%
Cn1c(=O)c(-c2ccc(Cl)cc2)nc2cnc(Oc3ccccc3)nc21	9%[12.7 µM]	nt	nt	-7%	nt
CCN(CC)S(=O)(=O)c1ccc(OC)c(NC(=O)CC2CCCC2)c1	4%	16%	12%	0%	10%
O=C(COc1ccc(Br)cc1Br)Nc1ccc(S(=O)(=O)Nc2ncccn2)cc1	-30%[59 µM]	10%	-12%	nt	1%
COc1ccc(CCN2C(=O)c3ccccc3NC2c2cc(Cl)c(O)c(OC)c2)cc1 (configuration not stated)	71µM*	-12%	-23%	-13%	-15%
Cn1ncc(C#N)c1/N=C/N1CCCCCC1	?	32%	-15%	17%	-2%
Cc1oc(-c2ccccc2F)nc1Cn1c(SCc2ccccc2F)nc2ccncc21	13µM*	-1%	?	nt	?
CC(NC(=O)c1ccco1)C(=O)O (configuration not stated)	5%[2.33 µM]	20%	-22%	nt	0%
COC(=O)N=Nc1c(O)n(Cc2ccccc2)c2ccccc12	15%	3%	-18%	-16%	-21%

From PubChem
